IMPase cell inh: membrane-permeable compound that blocks inositol monophosphatase. P97697. CHO-M1 cells, IP1 accumulation, HTRF TR-FRET ratio. inhibition (IP1 accumulation), % at 46.1 µM. 120,000 tested, under 10 active; active means well fitted curve in the direction sought with a large enough effect in the signal ratio, not every such curve was filed as active; inconclusive means small, poorly fitted or top-dose-only effect, or a change in a side signal; inactive means no such curve, though single readings can be large or run the other way; the % refers to the signal ratio;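 further: cells stimulated with carbachol in lithium chloride buffer; plate controls were DMSO basal wells for no effect and reference inhibitor wells for full effect; higher means more IMPase inhibition seen as more IP1 and lower FRET ratio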
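In this qHTS, compounds (final up to 46 uM) act on CHO-M1 cells that are then activated through the M1 receptor with carbachol, in pH 7.4 buffer containing 50 mM LiCl, for 30 min. IP1 accumulation is quantified by the IP-One immunoassay.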
ALDH1A1 inh: blocks purified human ALDH1A1 activity; Purified ALDH1A1, NADH fluorescence, propionaldehyde substrate; Potency, µM (titrated, usually from 75.3 µM), inactives show top-dose activity, negative = inhibition, usual class: inhibitors; 220,000 compounds, 7.3% hits; AID 1030;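 further: potency means the concentration at half of the fitted maximal effect; plate controls were no enzyme wells and a reference inhibitor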
Target sequence (P00352 whole entry, looked up): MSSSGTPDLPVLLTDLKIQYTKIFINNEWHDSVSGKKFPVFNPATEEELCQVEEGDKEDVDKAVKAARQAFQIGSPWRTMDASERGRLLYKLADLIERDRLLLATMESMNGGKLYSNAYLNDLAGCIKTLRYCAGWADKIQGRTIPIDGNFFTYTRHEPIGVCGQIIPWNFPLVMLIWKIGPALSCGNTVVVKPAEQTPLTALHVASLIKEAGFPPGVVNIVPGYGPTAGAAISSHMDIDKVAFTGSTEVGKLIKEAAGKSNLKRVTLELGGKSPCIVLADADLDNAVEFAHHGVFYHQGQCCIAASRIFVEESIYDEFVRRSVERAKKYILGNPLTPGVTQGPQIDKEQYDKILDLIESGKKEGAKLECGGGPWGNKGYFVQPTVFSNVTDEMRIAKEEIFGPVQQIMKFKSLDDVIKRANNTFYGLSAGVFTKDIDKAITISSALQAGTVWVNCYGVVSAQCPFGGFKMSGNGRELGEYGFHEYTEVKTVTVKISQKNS
HPGD block: blocks human HPGD enzyme activity | 150,000 compounds, 4.3% hits | purified HPGD, NADH fluorescence kinetic, PGE2 substrate | AID 894 | Potency, µM, without a hit: top-dose activity change, negative = inhibition, most hits filed as inhibitors; further: potency means the concentration at half of the fitted maximal effect
Target sequence (P15428 whole entry, looked up): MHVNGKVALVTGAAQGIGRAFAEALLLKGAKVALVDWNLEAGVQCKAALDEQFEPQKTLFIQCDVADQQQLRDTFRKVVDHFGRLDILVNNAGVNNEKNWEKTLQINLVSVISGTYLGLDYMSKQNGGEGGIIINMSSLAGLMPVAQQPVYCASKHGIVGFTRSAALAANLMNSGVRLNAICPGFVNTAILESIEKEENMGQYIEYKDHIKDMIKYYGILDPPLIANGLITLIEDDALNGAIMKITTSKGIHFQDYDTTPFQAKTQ
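NADH formation kinetics: reaction with 30 uM PGE2 and 1 mM NAD+ (final), 20 nM enzyme, Tris-HCl pH 8 with Tween 20, after 15 min compound preincubation at room temperature. Fluorescence change, last versus first of five reads.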
PNC assembly inh: perinucleolar compartment assembly inhibition; PC3M PTB-GFP, PNC prevalence imaging, 16 h; active compounds read low; activity change (PNC), negative = inhibition, % at 10 µM; 140,000 compounds, 3.1% hits; AID 2417;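 active means readout at or below -70, meaning at least 70% loss of cells showing the perinucleolar compartment, a nuclear body marking cancer cells; inconclusive means readout between -30 and a set limit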;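 further: plate controls were DMSO wells for no effect and camptothecin positive control wells for full effect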
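PC3M cells stably expressing PTB-GFP, 750–1000 cells/well, treated 16 h at 37 °C with compound (23 nl of library stock), in duplicate. After paraformaldehyde fixation and Hoechst stain, imaged at 20x; PNC prevalence scored by image analysis.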
KinaseGlo FLuc: Kinase-Glo luciferase inhibition (counter-screen). Kinase-Glo luciferase, ATP luminescence, 8 min. Potency, µM (doses to about 38.3 µM), inactives show at the top dose activity change, negative = inhibition, usual class: inhibitors. 200,000 compounds, 0.28% hits. AID 1379; active means well fitted inhibition curve with a large enough effect; inconclusive means small, poorly fitted or top-dose-only effect; further: potency means the concentration at half of the fitted maximal effect; nearly all actives have a fitted effect of over 60% in size
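Recombinant Kinase-Glo luciferase, 10 uM ATP (linear range), luciferin; imidazole pH 7.2 / KCl / MgCl2 / Tween / BSA buffer; 8 min RT; luminescence.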
Lamin A splicing: LMNA splicing modulation; HeLa LMNA splicing GFP/RFP minigene ratio, 48 h; Potency, µM (doses to about 46.1 µM), inactives show at the top dose ratio change, negative = inhibition, hits mostly inhibitors; 200,000 compounds, 0.01% hits; AID 1487; active means well fitted inhibition curve with a large enough effect in the signal ratio, with a control signal flat, not every such curve was filed as active; inconclusive means small, poorly fitted or top-dose-only effect, or effect the other way, or a change in a side signal; the % refers to the signal ratio; further: potency means the concentration at half of the fitted maximal effect
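S3 HeLa stable clones carrying a lamin A-EGFP splicing minigene plus DsRed2 were seeded at 600 cells/well in Opti-MEM with 2% FBS, pin-dosed and incubated 48 h at 37°C. Acumen cytometry (488 nm) gave the GFP/RFP total-intensity ratio.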
The depositor's hits bear a star; ? = inconclusive; / = not tested or not shown; [ ] = dose if it differs, or a comment. Compounds with a hit are over-represented: about 10% of the library has one in this group of screens. Unless noted, the call rests on the fitted dose curve; in most records, active means well fitted inhibition curve with a large enough effect (not every such curve was filed as active); inconclusive means small, poorly fitted or top-dose-only effect, or another doubt; inactive means no such curve, though single readings can be large or run the other way. Unless noted, on the % scale 0 is the no-effect control and ±100 the full control effect.

SMILES	IMPase cell inh	ALDH1A1 inh	HPGD block	PNC assembly inh	KinaseGlo FLuc	Lamin A splicing
O=C(CSc1nc2ccccc2c(=O)n1Cc1ccco1)c1ccc(F)cc1	11	11µM*	-30%	-2	-3%	?
CCN(CC)S(=O)(=O)c1ccc(-c2nnc(SCC(=O)Nc3nc(C)cs3)o2)cc1	2	-5%	-8%	-106*	-1%	-2%
CC(C)CNc1oc(-c2ccco2)nc1C#N	?	?	?	-100*	-2%	1%
Cc1ccc(S(=O)(=O)Oc2ccc3c(c2)O/C(=C\c2cccnc2)C3=O)cc1	-2	11µM*	-25%	2	-6%	0%
NNC(=O)c1sccc1OCc1ccc(Cl)cc1	/	2.2µM*	/	/	-5%	-29%[46 µM]
CCCCCC(=O)NNC(=S)NC(=O)c1ccc([N+](=O)[O-])cc1	/	6.3µM*	/	/	-1%	?
CCOC(=O)c1sc(NC(=O)c2cc(-c3ccc(C)cc3)nc3ccccc23)c(C#N)c1C	6	?	22µM*	51	-2%	6%
c1ccc(-c2ccccn2)nc1	-2	3%	-11%	3	0%	?
COC(=O)c1ccccc1NC(=S)NC(=O)COc1ccc(C(C)C)cc1	/	18µM*	-14%	-23	0%	-11%
Cn1cc(SCC(=O)N2CCOCC2)c2ccccc21	7	4%	-13%	-108*	-1%	-10%
COc1ccc(S(=O)(=O)NC(CC(=O)NCc2ccco2)c2ccco2)cc1 (stereo not given)	0	?	-10%	?	-2%	9%
CCCn1c2c(c(O)c(C(=O)NCCCN(CC)CC)c1=O)CCCC2	-3	28µM*	-13%	-100*	3%	-19%
N#CCCCSc1nnnn1-c1cccc(Cl)c1	-6	-7%	-16%	?	2%	5%
CCCC(=O)c1ccc(N2CCCCC2)c(F)c1	/	-11%	/	/	0%	1%[46 µM]
CCc1nnc(SCc2ccc(CSc3nnc(CC)n3N)cc2)n1N	2	-1%	-6%	28	3%	14%
COc1ccccc1N(C(=O)c1ccncc1)c1nc(-c2ccc([N+](=O)[O-])cc2)cs1	/	11µM*	-16%	-18	1%	?
CCN1CCN(C(c2ccc(SC)cc2)c2c(O)cc(C)n(CCOC)c2=O)CC1 (stereo not given)	/	/	/	/	/	-3%[46 µM]
Nc1ccc2cc3ccccc3cc2c1	/	2µM*	2%	/	/	/
CN1CCN(S(=O)(=O)c2ccc(Br)s2)CC1	-2	-6%	/	-12	/	0%
Cc1cccc(OCC(=O)Nc2ccccc2OCc2cc(=O)n3ccccc3n2)c1	/	/	/	/	/	-7%[46 µM]
COc1ccc(C(=O)CCNc2ccc(C)c(Cl)c2)cc1	4	3.2µM*	0%	-18	2%	-5%
O=C(CSc1nnnn1-c1ccccc1)c1ccco1	/	?	/	/	1%	4%[46 µM]
Cn1c(-c2ccc(F)cc2)cnc1NCc1cc2c(cc1[N+](=O)[O-])OCO2	10	3%	-17%	?	2%	-7%
Cc1cccc(CNc2ncncc2-c2ccccc2CN(C)C)c1	/	9%	/	/	/	-6%
COc1ccc(-n2c(SCCC#N)nnc2-c2cc(Cl)ccc2OC)cc1Cl	-15	1%	20µM*	2	7%	?
SMILES	IMPase cell inh	ALDH1A1 inh	HPGD block	PNC assembly inh	KinaseGlo FLuc	Lamin A splicing
CCOC(=O)C1CCN(CC(O)COc2ccc(C(C)(C)C)cc2)CC1 (stereo not given)	-6	?	-15%	1	-8%	-1%
COc1cc(C(=O)NCc2cccc3ccccc23)cc(Cl)c1OC	-16	-15%	1%	41	-1%	3%
N/C(=N\OC(=O)c1ccco1)c1ccccc1	2	4%	-29%	-29	?	-13%
O=C(NC(NC(=S)Nc1c(Cl)cccc1Cl)C(Cl)(Cl)Cl)c1cccc([N+](=O)[O-])c1 (stereo not given)	/	18µM*	-7%	?	-1%	?
COc1ccccc1NC(=O)c1cnc(Nc2ccccc2OC)c2ccccc12	/	?	?	-86*	-1%	?
O=c1c(O)c(-c2cccc(O)c2)oc2ccccc12	6	?	28µM*	/	0%	/
Cc1cc(C)c(C)c(S(=O)(=O)N2CCN(C(=O)c3cc(=O)[nH]c4ccccc34)CC2)c1C	4	14µM*	-7%	2	0%	?
CC(=O)NN1C(=O)/C(=C/c2ccc(Br)o2)SC1=S	10	25µM*	?	32	1%	-14%
COC(=O)[C@@H]1CCCN1Cc1nc(Cc2ccc(OC)c(OC)c2)no1	/	0.89µM*	/	/	-3%	/
COc1ccc(OC)c(NC(=O)C2CCN(Cc3cnn(-c4ccccc4)c3-n3cccc3)CC2)c1	5	5%	-19%	-88*	-5%	?
Cc1oc(-c2cccc(Cl)c2)nc1CSc1nc2ncccc2[nH]1	/	/	/	/	/	15%[46 µM]
Cn1nnc2c(N3CCN(c4ccc(F)cc4)CC3)ncnc21	/	/	/	/	/	-5%[46 µM]
Cc1ccc(S(=O)(=O)NCC2CCC(C(=O)NCCc3ccccc3)CC2)cc1 (stereo not given)	/	/	/	/	/	-16%[46 µM]
C=C1C2CC[C@]3(CCC4[C@@]5(C)CCC[C@@]4(CN(CCO)C5)[C@@H]3C2)[C@@H]1O (stereo not given in full)	/	-4%	-3%	/	2%	/
CCOC(=O)c1ccc(N2C(=O)CC(SCC(N)C(=O)OCC)C2=O)cc1 (stereo not given)	-1	3.5µM*	-8%	16	0%	14%
O=C(c1ccccc1)c1ccc(OCCCCN2CCCCC2)cc1	12	?	1%	-13	-5%	3%
Cc1ccc(N2CCn3c2nc2c3c(=O)n(C/C=C/c3ccccc3)c(=O)n2C)cc1C	/	/	/	/	/	-8%[46 µM]
O=C(N/N=C1/C[C@@H](O)[C@@H](O)[C@@H]2[C@@H]3C(=O)N(C[C@@H]4CCCO4)C(=O)[C@H]3CC[C@@H]12)OCc1ccccc1	/	-5%[13.5 µM]	/	/	/	/
O=C(c1nc2ccc(Cl)cn2c1CNCCn1ccnc1)N1CCCCCCC1	/	?	/	/	-2%	?
O=C(CNC1CCCCC1)N1CCc2ccccc2C1	4	11µM*	-11%	1	-3%	-10%
Cc1cccc(C2=N[C@@H](CC(C)C)CO2)c1	/	0%[120 µM]	-7%	/	-9%[39.9 µM]	/
O=C(Nc1ccc2c(c1)OCO2)c1ccccc1SCC(=O)N1CCCC1	0	1.3µM*	28µM*	17	-2%	6%
